According to PubChem BioAssay AID651871 (Sanford-Burnham Center for Chemical Genomics, 2012):
Values joined by “and” are separate entries in the source; they are usually repeats but may differ in a detail not shown here. Identical values can stand only once.

tested on: H9c2; experiment: protection of cardiomyocytes from stress damage, SAR follow-up, cell-based, panel, H9c2 and HL-1, ATP luminescence, set 2 (AID 651871); settings: H9c2/HL-1 cardiomyocytes, 2-deoxyglucose stress, with 2-deoxyglucose, run 4, at 79 µM (top of the series);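 further: cells exposed to stressor for 2 h before ATP readout; reference of the scale not given here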

Compound | activity (protection/inhibition)
COc1ccc2c(c1OC)C(=O)N1c3ccccc3C(=O)N(Cc3cccc(Cl)c3Cl)C21 (stereo not drawn) | 57.7% and -8.42%
CCOC(=O)c1cccc(NC(=O)CNC(=O)c2cc(-c3cc(OC)c(OC)c(OC)c3)nc3ccccc23)c1 | 87.2%
COc1ccc2nc(-c3cc(OC)c(OC)c(OC)c3)cc(C(=O)NCC(=O)Nc3ccc(C(C)=O)cc3)c2c1 | 80.7%
